L3MBTL1 block: L3MBTL1 (human) inhibition. Q9Y468. actives 0.66% (n = 230,000). AlphaScreen L3MBTL1–H3K9me1 peptide binding. Potency, µM (top dose mostly 57.1 µM), most hits filed as inhibitors. AID 485360; also: nearly all actives have a fitted effect of over 60% in size
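L3MBTL1 50 nM + b-AHA-H3(1-15)K9me1 75 nM, 30 min RT; compound added, 30 min RT; streptavidin donor/Ni-chelate acceptor beads 10 ug/mL each final, 30 min RT dark; AlphaScreen read.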
G9a inh: inhibitors of human histone lysine methyltransferase G9a; G9a H3K9 monomethylation, AlphaScreen, 2 h; Potency, µM (highest dose often 102 µM), actives largely listed as inhibitors; actives 8.8% (n = 350,000); also: nearly all actives have a fitted effect of over 75% in size
Target sequence (Q96KQ7 913-1193 limits assumed): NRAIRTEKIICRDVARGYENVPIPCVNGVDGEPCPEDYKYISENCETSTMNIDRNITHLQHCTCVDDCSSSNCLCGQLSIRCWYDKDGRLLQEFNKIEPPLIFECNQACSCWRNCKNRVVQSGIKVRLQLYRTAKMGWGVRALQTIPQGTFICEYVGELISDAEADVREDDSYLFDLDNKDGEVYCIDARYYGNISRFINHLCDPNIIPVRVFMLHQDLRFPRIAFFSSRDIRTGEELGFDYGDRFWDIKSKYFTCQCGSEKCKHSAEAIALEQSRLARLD
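Methyltransferase reactions run at room temperature for 2 h (20 nM enzyme, 500 nM biotin-H3K9 peptide, 20 uM SAM) after a 15 min compound preincubation; product detected by AlphaScreen beads and anti-H3K9me1 antibody.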
HP1b chromo inh: blocks HP1-beta chromodomain binding to methylated histone tails. P83916. AlphaScreen HP1-beta / biotin-H3K9me3 peptide binding. Potency, µM (doses to about 114 µM), hits mostly inhibitors. actives 0.56% (n = 390,000). AID 540317; also: nearly all actives have a fitted effect of over 70% in size
Target sequence (P83916 whole entry, looked up): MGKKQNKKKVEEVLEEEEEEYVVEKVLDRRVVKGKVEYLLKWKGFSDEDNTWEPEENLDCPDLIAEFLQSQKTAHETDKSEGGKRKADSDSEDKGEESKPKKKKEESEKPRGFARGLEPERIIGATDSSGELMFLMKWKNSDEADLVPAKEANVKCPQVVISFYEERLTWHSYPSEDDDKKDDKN
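HP1-beta protein (50 nM final) preincubated 30 min at room temperature with biotinylated H3(1-18)K9me3 peptide (50 nM) in PBS pH 7.4, 0.01% Tween-20, then compound added for 30 min. AlphaScreen streptavidin donor/nickel chelate acceptor beads (10 ug/mL final), 30 min dark, luminescence read.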
Sfp inh: Sfp phosphopantetheinyl transferase inhibition. Q9F4F7. Biochemical Sfp PPTase activity, qHTS. Potency, µM, actives largely listed as inhibitors. actives 3.5% (n = 310,000). AID 1490;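 also: the enzyme is Sfp with the accession as filed and its product quenches rhodamine fluorescence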
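After 15 min at room temperature with compound, 15 nM Sfp received 5 uM rhodamine-CoA plus 12.5 uM BHQ-2-ybbR (50 mM Hepes pH 7.6, 10 mM MgCl2). Rate came from the fluorescence difference over 30 min, ex 525/em 598 nm.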
JMJD2A Tudor inh: blocks the human JMJD2A Tudor domain | AlphaScreen JMJD2A-Tudor / H3K4me3 peptide binding | AID 504339 | O75164 | Potency, µM (highest dose often 114 µM), most hits filed as inhibitors | actives 4.4% (n = 390,000); also: nearly all actives have a fitted effect of over 50% in size
BAZ2B inh: BAZ2B (human) inhibition; Q9UIF8; AlphaScreen BAZ2B-H3K14Ac peptide displacement; Potency, µM (highest dose often 114 µM), most hits filed as inhibitors; actives 4.4% (n = 360,000); also: nearly all actives have a fitted effect of over 60% in size
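Protein-peptide AlphaScreen: BAZ2B 50 nM, b-H3K14Ac 50 nM, 1x PBS pH 7.4 + 0.01% Tween-20. Preincubation 30 min RT; cpd 30 min RT (top 110 uM); beads 20 min RT, light-protected.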
A number is an active result; - = inactive; ? = inconclusive; . = no result shown; ! = not active in a repeat; [ ] = remark or other dose. Compounds with a hit are over-represented: about 12% of the library has one in this group of screens. Calls follow the shape of the dose curve; as a rule, active = well fitted curve in the direction sought with a large enough effect; inconclusive = small, poorly fitted or top-dose-only effect, or another doubt; inactive = no such curve, though single readings can be large; an effect the other way counts as inactive or inconclusive.

SMILES	L3MBTL1 block	G9a inh	HP1b chromo inh	Sfp inh	JMJD2A Tudor inh	BAZ2B inh
CCOc1ccc(N(CC)C(=O)Cn2cnc3sc(C)c(S(=O)(=O)N4CCN(c5ncccn5)CC4)c3c2=O)cc1	.	-	-	.	-	-
Cc1nc2c(C(=O)NCc3ccccc3Cl)cnn2c(C)c1Cc1c(F)cccc1Cl	.	-	-	.	-	-
Cc1ccc(C)c(Nc2nc(N)c3ccccc3n2)c1	-	50µM	-	-	-	-
O=C1CCCC2=C1C1(CCS(=O)(=O)C1)N=C(Nc1nc3ccccc3o1)N2 (stereo not drawn)	.	.	.	.	-	.
CC(C)CSc1ccccc1NC(=O)c1sc2nc(-c3ccncc3)ccc2c1N	.	-	-	.	-	-
CC(=O)c1cc(-c2ccccc2)n(CCC(=O)NC2CCCC2)c1C	.	-	-	-	-	50.1µM
COCCCN1C(=O)C(O)=C(C(C)=O)C1c1ccccn1 (stereo not drawn)	-	?	-	-	79.4µM	-
CCN(CCCNc1ncnc2nc[nH]c12)c1cccc(C)c1	-	18µM	-	-	40µM	50µM
N#Cc1nc(-c2ccc(OCc3ccc(Cl)cc3)cc2)oc1N1CCCCC1	.	.	-	.	-	.
COC(=O)c1cc(-c2cccs2)nn1-c1ccccc1	.	-	-	-	-	-
COc1ccc(OC)c(NC(=O)c2c(NC(=O)CCC(=O)O)sc3c2CCCCC3)c1	-	45µM	-	50µM	?	-
CC(=O)Nc1ccc(N2CCCCC2)cc1	-	?	-	-	-	-
Cc1ccc(NC(=O)CN(c2ccc(C)cc2)S(=O)(=O)c2cccc3nonc23)cc1	-	50µM	-	-	?	-
Cc1nn(C)c(C(=O)NC(=S)Nc2ccc([N+](=O)[O-])cc2)c1Cl	.	.	-	32µM	-	-
CCc1ccc(-n2c(=O)c3sc4ccccc4c3n(CC(=O)N3CCCC3)c2=O)cc1	.	-	-	.	-	-
Cc1cccc(NC(=O)Cn2c(=O)n(CCC(=O)N3CCc4ccccc4C3)c(=O)c3ccccc32)c1	.	-	-	.	-	-
COc1cc2c(cc1OC)C(COc1cc(C)cc(C)c1)N(C(=O)C(C)(C)C)CC2 (stereo not drawn)	.	-	-	.	-	-
CC1CCC(NC(=O)CCc2cn(Cc3ccc(F)cc3)c3ccccc23)CC1 (stereo not drawn)	.	-	-	.	-	-
COc1cc(NC(=O)c2csc(N)n2)cc(C(=O)Nc2cccc(C(F)(F)F)c2)c1	.	-[12.7 µM]	-	-	-	-
CC1CNCCN1S(=O)(=O)c1cccc2cnccc12 (stereo not drawn)	-	11.2µM!	-	-	-	?
CCc1ccc(C2C(C(=O)Nc3ccccc3OC)=C(C)Nc3c(C(=O)Nc4ccc(C)cc4)cnn32)cc1 (stereo not drawn)	.	?	-	.	-	-
Cc1cccc(N2CCN(C(=O)c3cccn4c(=O)c5cc(Cl)ccc5nc34)CC2C)c1 (stereo not drawn)	.	-	?	.	?	-
COc1cc(-c2nc(C)c(C(C)=O)n2O)ccc1OCC(=O)Nc1ccc(F)cc1	.	-	-	-	-	?
Cc1nc2cc(NC(=O)C3COc4ccccc4O3)ccc2s1 (stereo not drawn)	-	50.1µM	-	-	-	-
CCOC(=O)N1CCC(N2CCN(S(=O)(=O)c3ccc4ccccc4c3)CC2)CC1	.	8.91µM	?	?	0.891µM	?
SMILES	L3MBTL1 block	G9a inh	HP1b chromo inh	Sfp inh	JMJD2A Tudor inh	BAZ2B inh
Cc1ccc(NC(=O)COC(=O)Cn2cnc3ccccc32)cc1S(=O)(=O)N(C)C	-	50µM	-	-	-	-
CC(=O)N1CSCC1C(=O)NNS(=O)(=O)c1ccccc1 (stereo not drawn)	-	-	-	-	25µM	-
O=C(NC(=S)NCc1ccc2c(c1)OCO2)c1ccccc1	-	?	-	-	-	?
CNC(=S)N1N=C(c2ccc(Br)cc2)CC1c1ccc(N(C)C)cc1 (stereo not drawn)	?	7.9µM	?	-	11µM	10µM
NC(=S)N=Nc1c(O)n(Cc2ccccc2)c2ccccc12	-	-	-	-	-	?
C[C@H]1Cc2c(-c3ccccc3)nc3c(c2CO1)CN(S(=O)(=O)c1ccc(C#N)cc1)CC3	.	.	.	-	.	.
Cc1cc(C)c(C#N)c(SCC(=O)c2ccccc2)n1	-	.	-	-	-	-
Cn1c(SCC(=O)Nc2ccc(Cl)cn2)nnc1C1CC1	.	-	-	-	-	-
c1cncc(-c2cccnc2)c1	-	.	-	-	-	40µM
Cn1ncc([N+](=O)[O-])c1C(=O)Nc1cccc(Cl)c1	-[2.29 µM]	-[0.501 µM]	-	-	-	-
COC(=O)CSC1=NS(=O)(=O)c2ccccc21	-	1.4µM	-	3.5µM	16µM	-
COc1cc(OC)cc(-c2c(C#Cc3ccsc3)c3cc(-c4ccc(N(C)C)nc4)ccc3n2C)c1	-	.	-	.	-	.
COC(=O)c1ccc(NC(=S)NC2c3ccccc3CC2O)cc1 (stereo not drawn)	-	50.1µM	-	-	-	-
Cc1ccccc1-c1n[nH]c(=S)n1/N=C/C=C/c1ccco1	?	2.2µM	-	-	18µM	45µM
COC(=O)C/C=C\[C@@H](C)[C@@H]1C=C[C@H](OC(C)=O)[C@H](COC(C)=O)O1	.	.	.	-	.	.
S=C(NCCCc1cnc[nH]1)NCCCN(Cc1ccc(Cl)cc1)c1cc(-c2ccccc2)ccn1	.	.	?	.	56.2µM	.
CC(C)Cn1c(=O)c2ccccc2n2c(CCC(=O)Nc3cccc(Cl)c3)nnc12	.	-	-	.	-	-
CCOC(=O)N1CCC(NS(=O)(=O)c2ccc3c(c2)CCN3C(C)=O)CC1	.	-	-	-	-	-
C=CCn1c(C)cc(C2=NNC(=NC(C)(C)C)SC2)c1C	-	?	-	56.2µM	?	?
CC1=NN(C(N)=S)C(C)(C)C1	-	.	-	?	-	-
CCOc1cc(/C=N/N2CCN(Cc3ccccc3)CC2)ccc1O	?	?	-	-	?	?
O=C(Nc1ccccc1Br)C1CCCN(S(=O)(=O)c2cccc3nsnc23)C1 (stereo not drawn)	.	?	-	.	-	.
CCOC(=O)Cc1cc(=O)n(-c2nc3ccccc3s2)[nH]1	28µM	32µM	-	-	-	-
Cc1ccc(CNC(=O)c2ccc3c(c2)c(C)c(C)n3Cc2ccc(Cl)cc2)o1	.	?	-	.	?	-
COc1ccc(N2CCN(C(=O)c3cn(C)c(=O)c4c3c3ccccc3n4C)CC2)cc1	-	32µM	-	-	?	45µM
Cc1csc(NC(=O)CSc2nnc(Cc3cccn3C)n2CCc2ccccc2)n1	-	45µM	?	-	35µM	?
CN(C)CCCn1c(SCC(=O)N2c3ccccc3Sc3ccccc32)nc2ccccc2c1=O	-	39.8µM	?	?	?	?
CCCn1c(-c2ccc(F)cc2)nc2c(NC(C)CCCN(CC)CC)nc(C)nc21 (stereo not drawn)	.	.	.	-	.	.
CCOc1cc(C=C2C(=O)c3ccccc3C2=O)ccc1OCC(=O)Nc1ccc(C)cc1	-	-	-	-	-	-
